Here are results for 17 compounds from the supplement of paper PMC9492666.

Assay [1] relates to HCC1937. Nature of the assay: relative cell viability, compound + erastin, vs DMSO (fraction of DMSO control); higher = less growth inhibition. The settings on record: 72 h.
Assay [2] relates to MDA-MB-231. Described as above. The settings on record: 72 h.
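Note: viability read by CCK-8 kit in 96-well plates, part of a combination screen pairing lipid-metabolism-targeting compounds with erastin.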

In the case of `COc1cccc(-n2c(=O)[nH]c3cc(Cl)n(-c4ccc(-c5cccc(OC)c5O)cc4)c3c2=O)c1` + CCOc1ccccc1-n1c(C(C)N2CCN(C(=O)COc3ccc(Cl)cc3)CC2)nc2ccccc2c1=O [erastin], the relative cell viability in assay [1] amounted to 0.66; in assay [2], 0.852.
Take `CC(=O)Nc1nc(C)c(S(=O)(=O)Nc2ccc(C(O)(C(F)(F)F)C(F)(F)F)cc2)s1` + CCOc1ccccc1-n1c(C(C)N2CCN(C(=O)COc3ccc(Cl)cc3)CC2)nc2ccccc2c1=O [erastin]: the relative cell viability worked out at 0.956 in assay [1] and 1.1 in assay [2].
On the same counts, the results for `Cc1ccc(C)c(OCCCC(C)(C)C(=O)O)c1` [Gemfibrozil] + CCOc1ccccc1-n1c(C(C)N2CCN(C(=O)COc3ccc(Cl)cc3)CC2)nc2ccccc2c1=O [erastin] are 0.688 and 0.941.
On the same counts, the results for `O=C(OC(C(F)(F)F)C(F)(F)F)N1CCC(C(O)(c2ccc3c(c2)OCO3)c2ccc3c(c2)OCO3)CC1` + CCOc1ccccc1-n1c(C(C)N2CCN(C(=O)COc3ccc(Cl)cc3)CC2)nc2ccccc2c1=O [erastin] are 0.53 and 0.546.
Regarding `C[C@H](CCC(=O)O)[C@H]1CC[C@H]2[C@@H]3CC[C@@H]4C[C@H](O)CC[C@]4(C)[C@H]3CC[C@]12C` [Lithocholic acid] + CCOc1ccccc1-n1c(C(C)N2CCN(C(=O)COc3ccc(Cl)cc3)CC2)nc2ccccc2c1=O [erastin], the relative cell viability was determined as 0.832 in assay [1] and 0.688 in assay [2].
For `CCCc1c(-c2ccccc2)[nH]n(-c2ccccn2)c1=O` [APX-115 free base] + CCOc1ccccc1-n1c(C(C)N2CCN(C(=O)COc3ccc(Cl)cc3)CC2)nc2ccccc2c1=O [erastin], in that order: 0.615 and 0.625.
On the same counts, the results for `CCc1ccc(N(CC(C)C)S(=O)(=O)c2ccc(OCC3CCOCC3)c(CO)c2)cc1` + CCOc1ccccc1-n1c(C(C)N2CCN(C(=O)COc3ccc(Cl)cc3)CC2)nc2ccccc2c1=O [erastin] are 0.508 and 0.604.
For `CC(C)(C)NC(=O)[C@H]1CC[C@H]2[C@@H]3CC[C@H]4NC(=O)C=C[C@]4(C)[C@H]3CC[C@]12C` [Finasteride] + CCOc1ccccc1-n1c(C(C)N2CCN(C(=O)COc3ccc(Cl)cc3)CC2)nc2ccccc2c1=O [erastin], in that order: 0.873 and 0.646.
With `O=C(O)C(=O)Nc1sc2c(c1C(=O)O)CCNC2` + CCOc1ccccc1-n1c(C(C)N2CCN(C(=O)COc3ccc(Cl)cc3)CC2)nc2ccccc2c1=O [erastin], the relative cell viability in assay [1] worked out at 0.755; in assay [2], 0.635.
On the same counts, the results for `COc1ccc(CN2CCC(c3ccc4nc(C(=O)N5CCN(Cc6ccc(C(F)(F)F)cc6)CC5)[nH]c4c3)CC2)cn1` + CCOc1ccccc1-n1c(C(C)N2CCN(C(=O)COc3ccc(Cl)cc3)CC2)nc2ccccc2c1=O [erastin] are 0.569 and 0.585.
Regarding `C[C@]12CC[C@@H](O)C[C@@H]1CC[C@@H]1[C@@H]2CC[C@]2(C)C(=O)CC[C@@H]12` [Androsterone] + CCOc1ccccc1-n1c(C(C)N2CCN(C(=O)COc3ccc(Cl)cc3)CC2)nc2ccccc2c1=O [erastin], the figures for the relative cell viability in assay [1] and in assay [2] were 0.763 and 0.564, respectively.
For `Cn1c2cc([S+](C)[O-])sc2c2cnn(Cc3cccc(N)c3)c(=O)c21` (centres undefined) + CCOc1ccccc1-n1c(C(C)N2CCN(C(=O)COc3ccc(Cl)cc3)CC2)nc2ccccc2c1=O [erastin], in that order: 0.61 and 0.745.
For `O=C1c2cccc(O)c2C(=O)c2c(O)cccc21` [Antrapurol] + CCOc1ccccc1-n1c(C(C)N2CCN(C(=O)COc3ccc(Cl)cc3)CC2)nc2ccccc2c1=O [erastin], the relative cell viability is 0.735 in assay [1] and 0.903 in assay [2].
For `CC1CC(OC(=O)C(O)c2ccccc2)CC(C)(C)C1` (centres undefined) [Cyclandelate] + CCOc1ccccc1-n1c(C(C)N2CCN(C(=O)COc3ccc(Cl)cc3)CC2)nc2ccccc2c1=O [erastin], in that order: 0.828 and 0.606.
For `C[C@@H]1OCC2(CCN(c3cnc(Sc4ccnc(N)c4Cl)c(N)n3)CC2)[C@@H]1N` + CCOc1ccccc1-n1c(C(C)N2CCN(C(=O)COc3ccc(Cl)cc3)CC2)nc2ccccc2c1=O [erastin], in that order: 0.553 and 0.732.
On the same counts, the results for `COc1ccc2c(c1)CCC1C2CCC2(C)C(NCCCCCCN3C(=O)C=CC3=O)CCC12` (centres undefined) + CCOc1ccccc1-n1c(C(C)N2CCN(C(=O)COc3ccc(Cl)cc3)CC2)nc2ccccc2c1=O [erastin] are 0.47 and 0.67.
`Oc1ccc2c(c1)OCO2` [Sesamol] + CCOc1ccccc1-n1c(C(C)N2CCN(C(=O)COc3ccc(Cl)cc3)CC2)nc2ccccc2c1=O [erastin]: the relative cell viability in assay [1] is 0.489; in assay [2], 1.02.
